# From PubChem BioAssay
# ERAP1 HTS inh: ERAP1 (human) enzyme inhibition. recombinant ERAP1, Leu-AMC fluorescence, 60 min. actives 0.15% (n = 340,000). inhibition, % at 10.7 µM. AID 652197;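 active means mean replicate inhibition of at least 30%, or all replicates individually reaching that 30% level; inactive means mean below 30% and not every replicate reaching it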;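 further: 0% = neutral control wells and 100% = L-leucinethiol positive control wells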
# PGC1a acetyl inh: modulators of PGC1a acetylation; U2OS PGC1a acetylation, AlphaScreen anti-acetyl-lysine; with virally co-expressed GCN5 acetyltransferase; inhibition, % at 15.6 µM; actives 0.17% (n = 350,000); AID 651687;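 active means every replicate shows inhibition of at least 40%; inconclusive means mean inhibition at least 40% but some replicate below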;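 further: 0% = neutral control wells and 100% = positive control wells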
# AF4-AF9 inh: inhibitors of human MLL-AF4/AF9 interaction; P42568; AlphaScreen, biotin-AF4 peptide binding to FLAG-AF9; inhibition, % at 10 µM; actives 0.47% (n = 350,000);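 active means every replicate reaching a set inhibition limit, whatever the replicate mean, cut at about 25% in these data; inconclusive means mean inhibition reaches that limit but some replicates miss it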;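 further: 0% = plate neutral control median and 100% = total signal loss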
# Target sequence (P42568 whole entry, looked up): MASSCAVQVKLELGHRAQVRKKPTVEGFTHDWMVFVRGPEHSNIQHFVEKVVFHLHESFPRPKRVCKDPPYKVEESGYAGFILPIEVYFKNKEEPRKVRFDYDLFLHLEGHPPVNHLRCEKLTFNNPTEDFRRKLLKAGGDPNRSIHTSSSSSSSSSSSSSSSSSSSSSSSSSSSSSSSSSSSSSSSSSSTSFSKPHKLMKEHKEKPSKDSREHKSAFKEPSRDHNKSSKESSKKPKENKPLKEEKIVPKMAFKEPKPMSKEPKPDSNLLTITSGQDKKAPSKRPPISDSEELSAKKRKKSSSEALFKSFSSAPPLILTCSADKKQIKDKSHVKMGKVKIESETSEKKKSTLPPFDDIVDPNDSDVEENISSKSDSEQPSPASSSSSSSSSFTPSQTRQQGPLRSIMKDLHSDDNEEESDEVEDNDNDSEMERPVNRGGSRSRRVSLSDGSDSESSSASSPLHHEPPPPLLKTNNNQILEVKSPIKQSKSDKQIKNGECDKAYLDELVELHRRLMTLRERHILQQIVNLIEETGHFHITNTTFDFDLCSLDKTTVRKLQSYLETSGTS
# RAD54 branch: inhibitors of human RAD54 branch migration; Q92698; RAD54 Holliday junction branch migration, FAM/BHQ fluorescence; inhibition, % at 10.4 µM; actives 0.14% (n = 360,000);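 active means mean normalized replicate activity at least 40 and at least half of replicates scoring 40 or more; inconclusive means only one of the two criteria met; inactive means mean below 40 and under half of replicates reaching 40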;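 further: 0% = median of neutral control wells and 100% = median of positive control wells; inhibitors cause a drop in the FAM fluorescence signal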
# RAD52 anneal inh: inhibitors of human RAD52 DNA annealing; P43351; recombinant RAD52 DNA annealing, FRET fluorescence; inhibition, % at 18.7 µM; actives 0.46% (n = 360,000); AID 651710;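 active means every replicate showing at least 50% inhibition; inconclusive means mean inhibition at least 50% but not in every replicate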
# GSIS activator: GLuc luminescence reporter in INS-1E cells, primary screen for activators of glucose-dependent secretion of insulin; actives 0.61% (n = 370,000); activation, % at 16.6 µM; INS-1E GLuc reporter insulin secretion, 2-3 h;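 active means lowest replicate activation of at least 40%, so every replicate reaches that level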;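 further: 0% = median of neutral control wells and 100% = median of IBMX positive control wells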
# * marks the source's active call; other numbers are inactive results; ? = inconclusive; · = not tested or not shown; ! = not confirmed by another sample. This is a sample that favours compounds with a hit; in the whole collection about 1.4% have one here.
SMILES,ERAP1 HTS inh,PGC1a acetyl inh,AF4-AF9 inh,RAD54 branch,RAD52 anneal inh,GSIS activator
CCC[N+](C)(C)C(C)C(OC(C)=O)c1ccccc1 (stereo not drawn),41*,-5,-2,-7,-12,-4
Cc1cc(C)c(C)c(S(=O)(=O)N2CCN(CC(=O)Nc3ccc([N+](=O)[O-])cc3)CC2)c1C,·,·,·,·,·,122*
COc1ccc2c3c([nH]c2c1)[C@@H](CO)N(S(C)(=O)=O)CC31CCN(Cc2nccs2)CC1,·,2,-1,·,·,-6
O[C@H]1C[C@H](c2ccccc2)N(CC2CCCCC2)C[C@@H]1n1cc(C2CC2)nn1,·,-3,3,-4,-14,143*
COc1ccc(NS(=O)(=O)c2ccc(N/N=C/c3ccc(N4CCOCC4)cc3)c([N+](=O)[O-])c2)cc1,-1,2,-3,1,-2,·
Cc1ccccc1CN(C)Cc1cc(=O)oc2c(C)c(C)ccc12,-2,·,-2,2,-8,93*
CCCC#Cc1ccc([C@@H]2[C@H](CO)N3C(=O)CN(C(=O)c4ccccn4)C[C@@H]23)cc1,1,-3,1,·,0,23
O=C(c1cccnc1)N1CC[C@@H]2[C@H]1c1cc(-c3cccc(F)c3)ccc1N[C@@H]2CO,-1,4,-4,-5,-74,-10
COc1ccc(CCNC(=O)CSc2ccccc2)cc1OC,0,·,2,·,-4,73*
CCOC(=O)c1ccccc1-n1c(C)cc(C2N=C(N)Nc3nc4ccccc4n32)c1C (stereo not drawn),6,-5,25*,-1,0,2
CC(C)(C(=O)N1CCC1(C)C(=O)NS(=O)(=O)c1cccc(Cl)c1)c1ccccc1 (stereo not drawn),3,25,-4,2,-8,41*
COc1ccc(N/C=C/C(=O)c2ccc(Cl)cc2)cc1,·,·,·,·,·,112*
N#Cc1ccc(-c2ccc([C@H]3[C@H](CO)N4C(=O)CN(C(=O)C5CC5)C[C@@H]34)cc2)cc1,38*,-5,1,·,-1,-2
CO[C@H]1CN(C)C(=O)c2ccc(NC(=O)Nc3cccc(F)c3)cc2OC[C@H](C)N(C(=O)C2CC2)C[C@@H]1C,3,0,5,·,7,-27
COc1ccc(NC(=O)N(C)C[C@@H]2OCCCC[C@H](C)Oc3ccc(NC(=O)Nc4cccc5ccccc45)cc3C(=O)N([C@H](C)CO)C[C@@H]2C)cc1,·,6,·,-1,·,10
COc1ccc(S(=O)(=O)Nc2ccc3c(c2)C(=O)N([C@H](C)CO)C[C@H](C)[C@H](CN(C)C(=O)c2ccccc2)OCCCC[C@H](C)O3)cc1,-1,·,2,7,-13,-21
Cc1noc(C)c1NC(=O)N(C)C[C@@H]1Oc2cc(C#CCC3CCCC3)ccc2S(=O)(=O)N([C@H](C)CO)C[C@@H]1C,1,1,20,-4,99*,-13
C[C@@H]1CN([C@@H](C)CO)C(=O)c2cc(NC(=O)Nc3ccc(F)cc3)ccc2O[C@@H]1CN(C)Cc1ccncc1,4,-2,0,-2,17,12
Cc1cc(=O)[nH]c(NN=Cc2cc(Br)ccc2O)n1,-1,50*,3,3,-17,·
CCCC[n+]1ccn(-c2nc3ccccc3nc2[N-]S(=O)(=O)c2ccccc2)c1,4,-2,-3,-16,3,-8
OCCN(Cc1ccccc1)CC1CCCCC1,·,57*,·,4,·,22
Cc1cc(C)nc(NC(=O)/C=C/c2ccccc2Cl)n1,·,1,·,·,·,·
CO[C@H]1CN(C)C(=O)c2ccc(NC(=O)Nc3ccc(Cl)c(Cl)c3)cc2OC[C@H](C)NC[C@@H]1C,0,·,11,-3,51*,-7
Cc1cc(=O)c2ccccc2[nH]1,·,0,·,-7,·,·
O=C(C[C@@H]1CC[C@H]2[C@@H](COC[C@H](O)CN2C(=O)Nc2cccc(Cl)c2)O1)NCc1ccccc1F,0,-2,0,-2,8,-16
SMILES,ERAP1 HTS inh,PGC1a acetyl inh,AF4-AF9 inh,RAD54 branch,RAD52 anneal inh,GSIS activator
Cn1c(NCc2ccccc2)nc2cc(-c3ccccc3)sc2c1=O,-3,·,0,-2,-5,10
CSc1ccc2nnc(-c3cccc(F)c3)n2n1,·,-3,·,7,·,53*
Cc1ccc(S(=O)(=O)OCCC2=CC(=O)CCN2Cc2ccccc2)cc1,5,63*,0,10,-61,-5
C#CCOCCOCCOCCNc1nc(N2CCOCC2)nc(N2CCN(C(=O)[C@H](CCCCN)n3cc(CN)nn3)CC2)n1,-4,·,32*,-9,9,21
CCOC(=O)c1ccc(N2C(=O)CC(N3CCC(O)(c4ccc(Br)cc4)CC3)C2=O)cc1 (stereo not drawn),·,47*,·,·,·,·
COc1cccc(-c2cnc3cccnn23)c1,14,11,-3,1,-7,25
Cc1cccc(N2C(=O)C(Cl)=C(N3CCOCC3)C2=O)c1,-2,81*,-5,-6,14,4
CCC(=O)Nc1ccc2c(c1)C(=O)N(C)[C@@H]1CC[C@H](CC(=O)NCCCN(C)C)O[C@H]1CO2,1,2,-1,-3,3,5
O=C(NN=C1c2ccccc2-c2ccccc21)c1ccccc1,-1,1,9,12,-15,4
CCS(=O)(=O)N1CC(=O)N2[C@H](CO)[C@@H](c3ccc(-c4ccccc4C)cc3)[C@@H]2C1,·,·,·,·,·,3
CO[C@@H]1CN(C)C(=O)c2ccc(NC(=O)c3nc4ccccc4s3)cc2OC[C@H](C)NC[C@H]1C,·,-30,-2,12,21,-10
CCCCN(C)C(=O)CCC(=O)Nc1ccc2nc(N3CCN(C)CC3)cc(C)c2c1,-1,5,-34,17,-2,-2
O=S(=O)(Nc1ccccc1)c1ccc2c(c1)CCO2,4,6,48*,-8,-9,-4
Cc1c(C(=O)NCCSCc2ccco2)cccc1[N+](=O)[O-],·,4,·,-4,·,16
COc1ccc(-c2cc(C(F)(F)F)nc(SCC(=O)NCc3ccco3)n2)cc1OC,·,-11,·,-1,·,·
C=CCSc1nc2c(c(=O)[nH]c(=O)n2C)n1C(C)C,·,5,·,-4,·,·
COc1ccccc1C(=O)Nc1ccc2c(c1)C(=O)N(C)C[C@@H](OC)[C@@H](C)CN[C@@H](C)CO2,-1,0,-2,1,-26,16
CC(C)(O)C#Cc1ccc(C(=O)NC(CCCNC(N)=O)C(=O)O)s1 (stereo not drawn),0,82*,0,1,-9,14
COc1ccc(CCNC(=O)COC(=O)CCC(=O)c2ccc(F)cc2)cc1OC,·,·,0,·,4,87*
